# Test results as given in PubChem BioAssay (NCATS).
# Values without a mark were called inactive. Inconclusive results are not listed. Calls of active or inactive are those of the source. Unless noted, calls come from the whole dose curve; as a rule, active = well fitted curve in either direction with a large enough effect (not every such curve was filed as active); inconclusive = small, poorly fitted or top-dose-only effect, or another doubt; inactive = flat fitted curve, though single readings scatter.
# Legend:
# [1] = Primary qHTS for small molecule stabilizers of the endoplasmic reticulum resident proteome: Secreted ER Calcium Modulated Protein (SERCaMP) assay (AID 1508630; active = well fitted curve in the direction sought with a large enough effect; an effect the other way counts as inactive or inconclusive; note: % is set by controls: 0 for no effect and ±100 for the full control effect); conditions: SH-SY5Y GLuc-SERCaMP (Gaussia luciferase released on ER calcium loss) secretion, thapsigargin, luminescence; series mostly up to 38.4 µM
# Method in brief: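 GLuc-SERCaMP-expressing SH-SY5Y cells, pretreated 16 h with compound, are challenged with thapsigargin to empty ER calcium stores; after 4 h, coelenterazine is added directly to the medium and luminescence is imaged.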
# [2] = AP1 Signaling Pathway (AID 357); conditions: ME-180 AP-1-bla reporter, EGF-induced, beta-lactamase ratio, 5 h; at 7.69 µM (top of the series) unless noted; note: % is set by controls: 0 for no effect and ±100 for the full control effect
# Method in brief: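 ME-180 cells with beta-lactamase reporter under AP-1 response element, stimulated with EC50 EGF; compounds tested in titration series, 5 h at 37 °C. CCF4 substrate added 2.5 h at room temperature; 460/530 nm emission ratio gave %activity and AC50.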
# [3] = biological target: Cytochrome P450 1A2 (Homo sapiens) (UniProt P05177); test: p450-cyp1a2 (AID 410; calls by dose curve; note: potency is the fitted concentration of half-maximal effect;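 for activity change, negative = inhibition: -100% = full effect of reference inhibitor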); conditions: recombinant CYP1A2, luciferin-ME demethylation, luminescence; series mostly up to 57 µM
# Method in brief: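 Inhibition was calculated relative to 57 uM furafylline (full inhibition). The reaction used human CYP1A2 at 20nM with Luciferin-ME at its Km, 100uM, driven by an NADPH-regenerating system for 60 min at room temperature.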
# [4] = NFAT Signaling Pathway (AID 444); conditions: Jurkat NFAT-bla M1, carbachol, beta-lactamase ratio, 5 h; at 7.69 µM (top of the series) unless noted;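 note: carbachol stimulus at about its EC50 of 1 µM final; % is set by controls: 0 for no effect and ±100 for the full control effect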
# Method in brief: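 Read-out: CCF4 FRET ratio (460 nm/530 nm) after 1 h RT dye loading, used for %activity and AC50 from titration series. Cells: Jurkat NFAT-β-lactamase/M1 line, treated with compound plus 1 uM carbachol for 5 h, 37 °C.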
# [5] = Stat Signaling Pathway (AID 446); conditions: ME-180 SIE beta-lactamase reporter, IL-6 stimulated, 5 h; at 7.69 µM (top of the series) unless noted;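 note: ME-180 cervical cancer cells given 40 pM IL-6 alongside compound; SIE-controlled beta-lactamase reporter measured as 460/530 nm FRET emission ratio; % is set by controls: 0 for no effect and ±100 for the full control effect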
# Method in brief: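 ME-180 SIE-bla cells; overnight plating; cpd + IL-6 40 pM, 5 h, 37 C; LiveBLAzer 2.5 h RT; 460/530 nm emission ratio. Normalized to 300 pM IL-6 and 125 nM JAK inhibitor controls.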
# [6] = biological target: Glucocorticoid receptor (Homo sapiens) (UniProt P04150); test: GR-GFP Redistribution (AID 450;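 active = compounds whose dose series gives a full or clear partial fitted curve of increased nuclear translocation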; note: potency is the fitted concentration of half-maximal effect); conditions: U2OS GR-GFP nuclear translocation, laser cytometry, 2 h
# [7] = biological target: Glucocorticoid receptor (Homo sapiens) (UniProt P04150); test: GR-EFC Redistribution (AID 451; calls by dose curve; note: potency is the fitted concentration of half-maximal effect); conditions: CHO-K1 GR-EFC translocation, beta-gal luminescence, 2 h
# Method in brief: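 Translocation of GR-ED fusion to nuclear EA restores b-gal, read by luminescence after 1 h room-temperature detection. Engineered CHO-K1 biosensor cells, 1,000/well, exposed 2 h at 37 C to titrations up to 46 uM final.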
# [8] = biological target: Mitogen-activated protein kinase 10 (Mus musculus) (UniProt Q61831); test: JNK3 AlphaScreen Assay (AID 530); conditions: JNK3 lysate, c-Jun phosphorylation; series mostly up to 57.1 µM
# Method in brief: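 Room-temperature AlphaScreen kinase assay; pre-activated HepG2 lysate as JNK3 source, biotin-GST-cJun(1-79) substrate, 10 uM ATP, compound 15 min preincubation.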
# [9] = biological target: 3',5'-cyclic-AMP phosphodiesterase 4B (Homo sapiens) (UniProt Q07343); test: qHTS Assay for Inhibitors of PDE-IV (AID 607; active = well fitted activation curve with a large enough effect in the main read-out, with a control signal flat, not every such curve was filed as active; note: % of control where 0% means no effect); conditions: HEK293 ACTOne CNG channel cells, membrane potential fluorescence; series mostly up to 22.9 µM
# Method in brief: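 ACTOne HEK293 cells carry a modified cAMP-gated CNG channel and express endogenous PDE4; plated 1000 cells/well, compounds up to 22.9 uM final. Membrane-potential dye fluorescence (ex 535/em 590) was read; parental cells received 10 uM forskolin + 100 uM RO 20-1724.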
# [10] = biological target: Cytochrome P450 3A4 (Homo sapiens) (UniProt P08684); test: qHTS Assay for Activators of Cytochrome P450 3A4 (AID 885; active = well fitted curve in the direction sought with a large enough effect; an effect the other way counts as inactive or inconclusive; note: nearly all actives have a fitted effect of over 65% in size); conditions: recombinant CYP3A4, Luciferin-PPXE luminescence, 60 min; series mostly up to 57.1 µM
# Method in brief: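 20nM CYP3A4 + 25uM Luciferin-PPXE (=KM), 200mM KPO4; cpd 10 min RT; NADPH regen, 60 min RT; stop w/ detection buffer, 20 min; luminescence. Normalized to 57 uM ketoconazole.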
# [11] = biological target: Dual specificity protein kinase CLK4 (Homo sapiens) (UniProt Q9HAZ1); test: qHTS Assay for Inhibitors of CDC-like Kinase 4 (ADP-FP Assay) (AID 1795; active = well fitted curve in the direction sought with a large enough effect; an effect the other way counts as inactive or inconclusive;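 note: recombinant human CLK4 phosphorylating RS repeat peptide at 1 µM ATP; % is set by controls: 0 for no effect and ±100 for the full control effect; nearly all actives have a fitted effect of over 60% in size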); conditions: Transcreener ADP fluorescence polarization; series mostly up to 50 µM
# Method in brief: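 Kinase activity was followed as ADP output, converted from fluorescence polarization with a calibration curve. Reactions ran one hour at low ATP (1 uM) with RS peptide substrate.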
# [12] = biological target: Ubiquitin carboxyl-terminal hydrolase 1 (Homo sapiens) (UniProt O94782); test: Inhibitors of USP1/UAF1: Pilot qHTS (AID 504865; active = well fitted curve in the direction sought with a large enough effect; an effect the other way counts as inactive or inconclusive;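 note: rhodamine fluorescence freed from ubiquitin-rhodamine substrate followed over time; top concentration of the series differs between compounds; % is set by controls: 0 for no effect and ±100 for the full control effect; nearly all actives have a fitted effect of over 35% in size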); conditions: purified USP1/UAF1, Ub-rhodamine cleavage fluorescence; series mostly up to 54.9 µM
# Method in brief: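 Enzyme-free wells gave the negative control, while test wells held 1nM USP1/UAF1 preincubated with compound for 15 min at room temperature. Ub-Rho at 150nM final started the reaction, and fluorescence at 480/540 nm was recorded kinetically.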
# [13] = biological target: Lysosomal acid glucosylceramidase (Homo sapiens) (UniProt P04062); test: Glucocerebrosidase-p2 (AID 348; in the data active = potency below about 10 µM; note: potency is the fitted concentration of half-maximal effect); conditions: purified GBA, blue fluorogenic substrate, 40 min
# Method in brief: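 Compounds titrated from 0.6 nM upwards against 0.2 nM enzyme in pH 5.9 citric acid/KH2PO4, taurocholate, tween-20; blue fluorogenic substrate 80 uM, 40 min room temperature, stopped and read Ex 365/Em 440 for AC50.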
# [14] = biological target: Cytochrome P450 3A4 (Homo sapiens) (UniProt P08684); test: qHTS Assay for Inhibitors and Substrates of Cytochrome P450 3A4 (AID 884; active = well fitted curve in the direction sought with a large enough effect; an effect the other way counts as inactive or inconclusive; note: potency is the fitted concentration of half-maximal effect; nearly all actives have a fitted effect of over 50% in size); conditions: recombinant CYP3A4, Luciferin-PPXE luminescence; series mostly up to 57.1 µM
# Method in brief: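 20 nM human CYP3A4 with 25 uM Luciferin-PPXE (at KM) in 200 mM KPO4, preincubated 10 min with compound; NADPH regeneration started a 60 min RT reaction. Luciferin detected by luminescence, normalized to 57 uM ketoconazole as full inhibition.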
# [15] = biological target: Cytochrome P450 2C9 (Homo sapiens) (UniProt P11712); test: qHTS Assay for Inhibitors and Substrates of Cytochrome P450 2C9 (AID 883; active = well fitted curve in the direction sought with a large enough effect; an effect the other way counts as inactive or inconclusive; note: nearly all actives have a fitted effect of over 60% in size; note: potency is the fitted concentration of half-maximal effect); conditions: recombinant CYP2C9, luciferin-H luminescence, 60 min; series mostly up to 57.1 µM
# Method in brief: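 Turnover of Luciferin-H (100uM, KM) by 10nM human CYP2C9 was measured over 60 min at 37C with NADPH regeneration; inhibitors and some substrates reduce luminescence. Data normalized to sulphaphenazole 57uM.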
# [16] = biological target: Cytochrome P450 2C19 (Homo sapiens) (UniProt P33261); test: qHTS Assay for Inhibitors and Substrates of Cytochrome P450 2C19 (AID 899; active = well fitted curve in the direction sought with a large enough effect; an effect the other way counts as inactive or inconclusive; note: potency is the fitted concentration of half-maximal effect; nearly all actives have a fitted effect of over 60% in size); conditions: recombinant CYP2C19, luciferin-H EGE luminescence; series mostly up to 57.1 µM
# Method in brief: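 Reactions contain 5nM enzyme, 10uM Luciferin-H EGE (KM) and 50mM KPO4; compound preincubates 10 min at 37C, NADPH regeneration starts turnover for 60 min. Luminescence after detection reagent gives activity.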
# [17] = qHTS Assay for Identification of Small Molecule Agonists for Hypoxia Response Element Signaling Pathway (AID 914; active = well fitted activation curve with a large enough effect in the signal ratio, with a control signal flat, not every such curve was filed as active; the % refers to the signal ratio; note: % of control where 0% means no effect); conditions: ME-180 (cervical carcinoma) HRE-bla reporter, beta-lactamase ratio, CoCl2, 17 h; activation: active compounds read high
# Method in brief: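 AC50 values come from titration-series %Activity, taken as the 460/530nm ratio of CCF4 fluorescence (excitation 405nm). CellSensor HRE-bla ME-180 cells were treated 17 hours at 37 C with compound plus an EC50 level of CoCl2.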
# [18] = Confirmation and Secondary Assay for Modulators of Hemoglobin Beta Chain Splicing at IVS2 705 locus (AID 930; active = well fitted curve in the direction sought with a large enough effect; an effect the other way counts as inactive or inconclusive;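 note: HeLa cells stably expressing the EGFP-705 splicing reporter; % of control where 0% means no effect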); conditions: HeLa EGFP-705 splicing reporter, GFP fluorescence, 48 h; series mostly up to 38.3 µM
# Method in brief: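 Restored EGFP fluorescence after 2-day compound exposure reports splicing correction in IVS2-705 EGFP reporter HeLa cells; positive control was 500 nM splice-blocking PNA oligo. Signal measured as well total peak GFP intensity (488 nm excitation).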
# Cytochrome P450 3A4 (Homo sapiens), sequence (P08684 whole entry, looked up): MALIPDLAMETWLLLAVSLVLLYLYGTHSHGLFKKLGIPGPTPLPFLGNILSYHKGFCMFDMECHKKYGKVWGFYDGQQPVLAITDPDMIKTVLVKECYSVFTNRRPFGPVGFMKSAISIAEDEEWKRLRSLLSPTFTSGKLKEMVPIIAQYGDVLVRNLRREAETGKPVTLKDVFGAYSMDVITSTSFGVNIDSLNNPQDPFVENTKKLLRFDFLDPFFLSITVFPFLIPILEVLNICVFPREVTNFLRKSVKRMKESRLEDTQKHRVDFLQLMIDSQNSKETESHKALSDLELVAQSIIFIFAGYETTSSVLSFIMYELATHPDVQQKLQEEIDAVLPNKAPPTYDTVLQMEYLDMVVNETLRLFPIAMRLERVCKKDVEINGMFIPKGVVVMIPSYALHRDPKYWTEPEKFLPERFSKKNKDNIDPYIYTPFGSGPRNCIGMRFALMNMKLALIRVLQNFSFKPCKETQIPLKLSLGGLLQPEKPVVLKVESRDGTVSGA
# Cytochrome P450 1A2 (Homo sapiens), sequence (P05177 whole entry, looked up): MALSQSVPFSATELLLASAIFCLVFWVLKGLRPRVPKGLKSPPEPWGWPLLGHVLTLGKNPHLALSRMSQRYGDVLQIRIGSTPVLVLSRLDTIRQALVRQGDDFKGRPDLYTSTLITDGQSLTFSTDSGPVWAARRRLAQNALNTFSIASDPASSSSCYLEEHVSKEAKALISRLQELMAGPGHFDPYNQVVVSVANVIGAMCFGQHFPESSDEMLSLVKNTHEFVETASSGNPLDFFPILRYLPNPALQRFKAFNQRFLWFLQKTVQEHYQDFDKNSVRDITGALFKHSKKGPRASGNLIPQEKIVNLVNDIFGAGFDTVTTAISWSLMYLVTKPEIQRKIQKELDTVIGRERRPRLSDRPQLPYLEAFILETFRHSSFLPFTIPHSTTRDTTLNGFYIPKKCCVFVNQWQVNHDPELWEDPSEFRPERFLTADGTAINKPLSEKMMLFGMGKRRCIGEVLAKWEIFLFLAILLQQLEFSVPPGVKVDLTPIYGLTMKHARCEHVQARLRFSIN
# 3',5'-cyclic-AMP phosphodiesterase 4B (Homo sapiens), sequence (Q07343 whole entry, looked up): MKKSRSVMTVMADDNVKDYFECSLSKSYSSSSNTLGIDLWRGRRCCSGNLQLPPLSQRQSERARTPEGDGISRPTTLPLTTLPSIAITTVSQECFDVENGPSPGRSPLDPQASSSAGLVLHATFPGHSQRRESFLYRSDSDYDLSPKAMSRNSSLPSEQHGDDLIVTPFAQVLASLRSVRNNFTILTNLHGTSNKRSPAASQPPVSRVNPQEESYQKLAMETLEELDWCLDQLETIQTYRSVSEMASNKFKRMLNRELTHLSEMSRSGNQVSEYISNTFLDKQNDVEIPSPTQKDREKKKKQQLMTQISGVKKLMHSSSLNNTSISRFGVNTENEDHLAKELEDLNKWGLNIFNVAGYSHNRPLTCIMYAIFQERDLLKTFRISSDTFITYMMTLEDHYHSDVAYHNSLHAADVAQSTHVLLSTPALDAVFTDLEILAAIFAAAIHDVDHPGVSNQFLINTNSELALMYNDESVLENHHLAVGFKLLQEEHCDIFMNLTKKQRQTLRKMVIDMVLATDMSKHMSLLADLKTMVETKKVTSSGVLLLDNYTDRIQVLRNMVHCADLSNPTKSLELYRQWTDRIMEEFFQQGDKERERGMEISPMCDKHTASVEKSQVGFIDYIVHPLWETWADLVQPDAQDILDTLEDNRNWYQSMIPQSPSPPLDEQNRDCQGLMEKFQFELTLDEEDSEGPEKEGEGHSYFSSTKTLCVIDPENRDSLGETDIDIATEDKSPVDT
# Ubiquitin carboxyl-terminal hydrolase 1 (Homo sapiens), sequence (O94782 whole entry, looked up): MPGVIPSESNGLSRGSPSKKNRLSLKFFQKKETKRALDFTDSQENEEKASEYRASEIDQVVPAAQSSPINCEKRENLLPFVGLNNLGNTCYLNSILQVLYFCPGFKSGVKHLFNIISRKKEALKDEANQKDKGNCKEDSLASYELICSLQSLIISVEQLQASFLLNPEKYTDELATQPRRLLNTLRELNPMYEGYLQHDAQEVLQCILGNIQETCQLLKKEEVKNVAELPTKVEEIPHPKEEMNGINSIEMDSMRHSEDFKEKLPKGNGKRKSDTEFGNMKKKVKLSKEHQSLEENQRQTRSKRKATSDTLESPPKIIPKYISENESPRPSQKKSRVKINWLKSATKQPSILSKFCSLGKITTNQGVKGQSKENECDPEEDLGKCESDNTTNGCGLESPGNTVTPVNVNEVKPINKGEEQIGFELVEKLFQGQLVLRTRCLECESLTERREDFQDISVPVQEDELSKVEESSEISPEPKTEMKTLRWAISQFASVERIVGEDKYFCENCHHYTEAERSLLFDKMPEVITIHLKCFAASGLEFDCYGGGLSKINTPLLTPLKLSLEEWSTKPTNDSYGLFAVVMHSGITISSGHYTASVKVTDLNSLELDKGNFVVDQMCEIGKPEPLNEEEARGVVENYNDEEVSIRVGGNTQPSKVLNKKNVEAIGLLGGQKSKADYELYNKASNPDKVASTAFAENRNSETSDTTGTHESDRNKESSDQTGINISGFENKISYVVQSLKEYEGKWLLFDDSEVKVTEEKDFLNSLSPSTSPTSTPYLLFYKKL
# Lysosomal acid glucosylceramidase (Homo sapiens), sequence (P04062 whole entry, looked up): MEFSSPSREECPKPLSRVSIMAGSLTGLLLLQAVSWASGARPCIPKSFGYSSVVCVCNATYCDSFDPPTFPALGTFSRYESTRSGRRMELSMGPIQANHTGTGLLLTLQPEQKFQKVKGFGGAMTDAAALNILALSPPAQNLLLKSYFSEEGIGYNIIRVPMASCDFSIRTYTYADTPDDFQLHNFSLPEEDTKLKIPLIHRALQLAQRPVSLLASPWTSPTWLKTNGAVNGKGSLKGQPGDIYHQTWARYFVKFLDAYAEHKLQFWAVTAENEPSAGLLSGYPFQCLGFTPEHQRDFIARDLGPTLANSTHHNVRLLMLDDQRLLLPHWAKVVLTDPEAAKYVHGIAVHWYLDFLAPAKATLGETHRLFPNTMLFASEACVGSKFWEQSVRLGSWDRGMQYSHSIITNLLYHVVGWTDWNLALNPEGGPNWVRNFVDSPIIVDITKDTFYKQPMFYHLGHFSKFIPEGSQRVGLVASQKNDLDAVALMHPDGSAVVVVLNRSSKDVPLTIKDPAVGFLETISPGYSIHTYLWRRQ
# Cytochrome P450 2C9 (Homo sapiens), sequence (P11712 whole entry, looked up): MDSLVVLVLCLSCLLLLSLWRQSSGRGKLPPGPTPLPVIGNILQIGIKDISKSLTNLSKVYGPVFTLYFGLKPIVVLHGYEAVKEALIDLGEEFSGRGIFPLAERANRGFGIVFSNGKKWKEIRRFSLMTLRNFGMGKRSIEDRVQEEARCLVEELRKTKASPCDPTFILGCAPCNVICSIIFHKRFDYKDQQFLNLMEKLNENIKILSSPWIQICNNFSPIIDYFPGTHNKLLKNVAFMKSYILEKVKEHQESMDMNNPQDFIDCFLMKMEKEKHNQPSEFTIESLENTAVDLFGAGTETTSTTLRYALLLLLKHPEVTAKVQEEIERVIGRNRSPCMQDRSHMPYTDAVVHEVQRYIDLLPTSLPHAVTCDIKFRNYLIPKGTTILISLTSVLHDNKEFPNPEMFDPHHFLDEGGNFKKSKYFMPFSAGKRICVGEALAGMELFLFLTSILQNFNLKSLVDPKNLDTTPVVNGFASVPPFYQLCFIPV
# Glucocorticoid receptor (Homo sapiens), sequence (P04150 whole entry, looked up, the tested form may be a part): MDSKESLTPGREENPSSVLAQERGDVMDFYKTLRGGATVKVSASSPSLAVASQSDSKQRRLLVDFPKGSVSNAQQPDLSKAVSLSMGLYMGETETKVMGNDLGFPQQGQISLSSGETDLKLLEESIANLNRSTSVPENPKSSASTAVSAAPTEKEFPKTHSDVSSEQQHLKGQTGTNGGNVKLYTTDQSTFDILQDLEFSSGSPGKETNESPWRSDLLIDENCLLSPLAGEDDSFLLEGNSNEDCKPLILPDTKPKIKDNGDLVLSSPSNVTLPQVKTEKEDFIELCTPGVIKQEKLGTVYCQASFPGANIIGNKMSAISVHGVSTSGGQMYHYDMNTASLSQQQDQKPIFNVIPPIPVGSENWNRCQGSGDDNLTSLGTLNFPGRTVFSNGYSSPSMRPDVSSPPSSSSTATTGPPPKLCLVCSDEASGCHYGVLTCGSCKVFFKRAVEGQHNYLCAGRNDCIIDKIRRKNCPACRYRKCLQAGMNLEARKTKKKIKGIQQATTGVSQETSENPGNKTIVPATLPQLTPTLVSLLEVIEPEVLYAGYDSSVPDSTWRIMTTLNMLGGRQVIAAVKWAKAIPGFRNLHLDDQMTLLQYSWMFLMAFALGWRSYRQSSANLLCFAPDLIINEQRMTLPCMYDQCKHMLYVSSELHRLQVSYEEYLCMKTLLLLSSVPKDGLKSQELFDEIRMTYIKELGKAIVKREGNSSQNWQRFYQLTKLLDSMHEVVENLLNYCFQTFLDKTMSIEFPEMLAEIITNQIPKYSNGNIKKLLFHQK
# Dual specificity protein kinase CLK4 (Homo sapiens), sequence (Q9HAZ1 whole entry, looked up): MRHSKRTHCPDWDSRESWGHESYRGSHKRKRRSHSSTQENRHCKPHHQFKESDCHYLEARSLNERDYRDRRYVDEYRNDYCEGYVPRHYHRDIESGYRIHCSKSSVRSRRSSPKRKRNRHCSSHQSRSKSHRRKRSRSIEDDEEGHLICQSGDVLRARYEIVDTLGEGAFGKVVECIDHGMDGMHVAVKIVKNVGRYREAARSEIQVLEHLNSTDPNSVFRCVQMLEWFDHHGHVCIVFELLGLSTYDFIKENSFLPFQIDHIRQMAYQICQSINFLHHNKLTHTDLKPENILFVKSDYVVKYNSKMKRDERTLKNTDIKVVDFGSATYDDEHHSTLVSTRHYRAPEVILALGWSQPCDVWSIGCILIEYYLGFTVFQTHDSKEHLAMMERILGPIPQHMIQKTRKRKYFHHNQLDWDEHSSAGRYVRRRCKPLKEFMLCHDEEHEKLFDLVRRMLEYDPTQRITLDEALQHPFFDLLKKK
Compound,outcome [1],"activity change, negative = inhibition [2] [%]",Potency [3],"activity change, negative = inhibition [4] [%]","activity, negative = inhibition [5] [%]",Potency [6] [µM],Potency [7] [µM],Potency [8],Potency [9],Potency [10],Potency [11],Potency [12],Potency [13] [µM],Potency [14],"activity change, negative = inhibition [15]",Potency [16],Potency [15],activation [17] [%],outcome [18]
CCC(=O)O[C@@H]1CC(=O)O[C@H](C)C/C=C/C=C/[C@@H](O)[C@H](C)C[C@H](CC=O)[C@H](OC2O[C@H](C)[C@@H](O[C@H]3C[C@@](C)(O)[C@@H](OC(=O)CC)[C@H](C)O3)[C@H](N(C)C)[C@H]2O)[C@H]1OC (stereo partly specified),inactive,–,–,–,–,–,–,–,–,–,–,–,–,–,–,–,–,–,–
Cc1cnc(CNc2ccnc(-c3cccc(NS(C)(=O)=O)c3)n2)cn1,inactive,-6.82,20 µM (active),13.5,4.11,> 46,> 46,inactive,inactive,inactive,inactive,inactive,–,–,–,–,–,–,–
CC(=O)NCCNc1nc(-c2ccc3c(c2)OCO3)nc2ccccc12,inactive,-7.08,2.51 µM (active),5.61,4.37,> 46,> 46,inactive,inactive,inactive,–,inactive,> 11.4,3.98 µM (active),–,–,–,–,–
CN(C)c1nc(-c2ccccc2C(F)(F)F)nc2ccccc12,inactive,–,0.251 µM (active),0.537,7.02,> 46,–,inactive,inactive,–,inactive,inactive,> 11.4,–,37.2% [at 2.29 µM],–,–,–,–
COCCn1c(=O)c(-c2ccc(F)c(F)c2)nc2cncnc21,inactive,-26.5,0.251 µM (active),-12.1,0.716,> 9.22,> 46,inactive,inactive,inactive,–,–,> 11.4,–,–,–,–,–,–
O=c1cnc2cnc(N3CCOCC3)nc2n1Cc1ccc(F)cc1,inactive,-5.88,3.98 µM (active),-6.28,6.58,> 9.22,> 46,inactive,–,–,–,–,> 11.4,–,–,3.98 µM (active),–,–,–
COc1ccc(-n2c(=O)c(C)nc3cncnc32)cc1,inactive,-7.74,inactive,7.82,-15.1,> 9.22,> 46,inactive,inactive,inactive,–,–,> 11.4,–,–,–,–,–,–
COCCn1c(=O)c(-c2ccc(Cl)cc2)nc2cncnc21,inactive,-10.8,0.2 µM (active),9.96,1.43,> 9.22,> 46,inactive,inactive,inactive,–,–,> 11.4,–,–,–,–,–,–
COCCn1c(=O)c(-c2cc(F)cc(F)c2)nc2cnc(Oc3cccc(Cl)c3)nc21,inactive,30.2,5.01 µM (active),-9.31,24.9,> 9.22,> 46,inactive,inactive,inactive,–,–,> 11.4,–,–,–,3.98 µM (active),–,–
COc1ccc(-n2c(=O)c(-c3cn(C)c4ccccc34)nc3cncnc32)cc1,inactive,-24.9,0.316 µM (active),6.02,-19.8,> 9.22,> 46,inactive,inactive,inactive,–,–,> 11.4,–,–,–,inactive,–,–
Cc1noc(C)c1-c1nccc(Nc2ccc(F)cc2)n1,inactive,-22.4,0.398 µM (active),-10.5,1.44,> 46,> 46,inactive,inactive,inactive,–,–,> 11.4,–,–,3.98 µM (active),–,21.5,–
Cc1nc2cnc(N(C)C)nc2n(C)c1=O,inactive,-9.37,3.98 µM (active),-9.43,0.339,> 9.22,> 46,inactive,inactive,inactive,–,–,> 11.4,–,–,–,–,–,–
CN1CCN(c2ccnc(-c3cccc(NS(C)(=O)=O)c3)n2)CC1,inactive,-6.86,12.6 µM (active),-9.78,7.5,> 46,> 46,inactive,inactive,inactive,–,–,> 11.4,–,–,–,–,0.356,inactive
